# Results from publication PMC11062922 (Nature Chemical Biology, 2023).
# Like-named read-outs stand apart in the source and are kept apart here.
# Assays:
# Set-up in all cases: species or system human, MV4-11 + K-562 + COLO205 + SK-N-BE2 + OVCAR-8
# ADCK1 = conditions: read-out: apparent Kd; compound concentrations: 100 nM and 1000 nM (sheet 'Samples'), CATDS: 4.4524563972159897E-2; n = 1
# ADK = conditions: read-out: apparent Kd; compound concentrations: 100 nM and 1000 nM (sheet 'Samples'), CATDS: 4.5787667935106503E-2; n = 1
# CDK4 = conditions: read-out: apparent Kd; compound concentrations: 100 nM and 1000 nM (sheet 'Samples'), CATDS: 4.6312693671670499E-2; n = 1
# CSNK1D = conditions: read-out: apparent Kd; compound concentrations: 100 nM and 1000 nM (sheet 'Samples'), CATDS: 7.6669822847603902E-2; n = 1
# CSNK1E = conditions: read-out: apparent Kd; compound concentrations: 100 nM and 1000 nM (sheet 'Samples'), CATDS: 6.5483605156218705E-2; n = 1
# MAP4K5 = conditions: read-out: apparent Kd; compound concentrations: 100 nM and 1000 nM (sheet 'Samples'), CATDS: 6.0957264613737197E-2; n = 1
# PRKACA = conditions: read-out: apparent Kd; compound concentrations: 100 nM and 1000 nM (sheet 'Samples'), CATDS: 6.9210809350161107E-2; n = 1
# PRKACB = conditions: read-out: apparent Kd; compound concentrations: 100 nM and 1000 nM (sheet 'Samples'), CATDS: 6.0886440238293899E-2; n = 1
# PRKCD = conditions: read-out: apparent Kd; compound concentrations: 100 nM and 1000 nM (sheet 'Samples'), CATDS: 6.5587395591723996E-2; n = 1
# PRKCQ = conditions: read-out: apparent Kd; compound concentrations: 100 nM and 1000 nM (sheet 'Samples'), CATDS: 0.20872331441348899; n = 1
# PRKD2 = conditions: read-out: apparent Kd, n = 1
# PRKD3 = conditions: read-out: apparent Kd; compound concentrations: 100 nM and 1000 nM (sheet 'Samples'), CATDS: 0.24703755989756301; n = 1
# RPS6KB1 = conditions: read-out: apparent Kd; compound concentrations: 100 nM and 1000 nM (sheet 'Samples'), CATDS: 6.31408503509263E-2; n = 1
# TNIK = conditions: read-out: apparent Kd, n = 1
# ACVR1 = conditions: read-out: apparent Kd; compound concentrations:100 nM and 1000 nM (sheet 'Samples'); n = 1
# CDK16 = conditions: read-out: apparent Kd; compound concentrations:100 nM and 1000 nM (sheet 'Samples'); n = 1
# CDK17 = conditions: read-out: apparent Kd; compound concentrations:100 nM and 1000 nM (sheet 'Samples'); n = 1
# CDK6 = conditions: read-out: apparent Kd; compound concentrations:100 nM and 1000 nM (sheet 'Samples'); n = 1
# CDK9 = conditions: read-out: apparent Kd; compound concentrations:100 nM and 1000 nM (sheet 'Samples'); n = 1
# EIF2AK1 = conditions: read-out: apparent Kd; compound concentrations:100 nM and 1000 nM (sheet 'Samples'); n = 1
# GSK3A = conditions: read-out: apparent Kd; compound concentrations:100 nM and 1000 nM (sheet 'Samples'); n = 1
# GSK3B = conditions: read-out: apparent Kd; compound concentrations:100 nM and 1000 nM (sheet 'Samples'); n = 1
# ICK = conditions: read-out: apparent Kd; compound concentrations:100 nM and 1000 nM (sheet 'Samples'); n = 1
# MAPK7 = conditions: read-out: apparent Kd; compound concentrations:100 nM and 1000 nM (sheet 'Samples'); n = 1
# PDGFRB = conditions: read-out: apparent Kd; compound concentrations:100 nM and 1000 nM (sheet 'Samples'); n = 1
# PIM2 = conditions: read-out: apparent Kd; compound concentrations:100 nM and 1000 nM (sheet 'Samples'); n = 1
# TAOK2 = conditions: read-out: apparent Kd; compound concentrations:100 nM and 1000 nM (sheet 'Samples'); n = 1
# ACVR1B = conditions: read-out: apparent Kd, n = 1
# GAK = conditions: read-out: apparent Kd; compound concentrations:100 nM and 1000 nM (sheet 'Samples'); n = 1
# NQO2 = conditions: read-out: apparent Kd; compound concentrations:100 nM and 1000 nM (sheet 'Samples'); n = 1
# RIPK2 = conditions: read-out: apparent Kd; compound concentrations:100 nM and 1000 nM (sheet 'Samples'); n = 1
# TGFBR1 = conditions: read-out: apparent Kd; compound concentrations:100 nM and 1000 nM (sheet 'Samples'); n = 1
# TGFBR2 = conditions: read-out: apparent Kd; compound concentrations:100 nM and 1000 nM (sheet 'Samples'); n = 1
# DDR1 = conditions: read-out: apparent Kd; compound concentrations: 100 nM and 1000 nM (sheet 'Samples'), CATDS: 0.15549636172905901; n = 1
# JAK2 = conditions: read-out: apparent Kd; compound concentrations: 100 nM and 1000 nM (sheet 'Samples'), CATDS: 0.70328815445029103; n = 1
# MAPK14 = conditions: read-out: apparent Kd; compound concentrations: 100 nM and 1000 nM (sheet 'Samples'), CATDS: 0.189242383322658; n = 1
# NLK = conditions: read-out: apparent Kd; compound concentrations: 100 nM and 1000 nM (sheet 'Samples'), CATDS: 0.152320021786015; n = 1
# [1] = compound concentrations:100 nM and 1000 nM (sheet 'Samples')
structure (smiles),measurement,setting,value
Cc1n[nH]c2ccc(-c3cc(OC[C@@H](N)Cc4c[nH]c5ccccc45)cnc3-c3ccoc3)cc12.Cc1n[nH]c2ccc(-c3cc(OC[C@@H](N)Cc4c[nH]c5ccccc45)cnc3-c3ccoc3)cc12.O=C(O)C(F)(F)F.O=C(O)C(F)(F)F.O=C(O)C(F)(F)F [GSK562689A],potency estimated from few doses,ADCK1,2150 nM
same,potency estimated from few doses,ADK,1830 nM
same,potency estimated from few doses,CDK4,1720 nM
same,potency estimated from few doses,CSNK1D,302 nM
same,potency estimated from few doses,CSNK1E,464 nM
same,potency estimated from few doses,MAP4K5,577 nM
same,potency estimated from few doses,PRKACA,396 nM
same,potency estimated from few doses,PRKACB,579 nM
same,potency estimated from few doses,PRKCD,462 nM
same,potency estimated from few doses,PRKCQ,41.7 nM
same,potency estimated from few doses,"PRKD2; compound concentrations: 100 nM and 1000 nM (sheet 'Samples'), CATDS: 0.17196563894613301",57.2 nM
same,potency estimated from few doses,PRKD3,32.3 nM
same,potency estimated from few doses,RPS6KB1,518 nM
same,potency estimated from few doses,"TNIK; compound concentrations: 100 nM and 1000 nM (sheet 'Samples'), CATDS: 0.113919393065207",123 nM
CCN1CCN(CCCC(=O)Nc2n[nH]c3nc(-c4ccc(O)cc4)c(Br)cc23)CC1 [SB-731579],potency estimated from few doses,ACVR1,914 nM
same,potency estimated from few doses,CDK16,1220 nM
same,potency estimated from few doses,CDK17,986 nM
same,potency estimated from few doses,CDK6,1070 nM
same,potency estimated from few doses,CDK9,1180 nM
same,potency estimated from few doses,EIF2AK1,201 nM
same,potency estimated from few doses,GSK3A,4.8 nM
same,potency estimated from few doses,GSK3B,20.1 nM
same,potency estimated from few doses,ICK,1420 nM
same,potency estimated from few doses,MAPK7,1360 nM
same,potency estimated from few doses,PDGFRB,145 nM
same,potency estimated from few doses,PIM2,557 nM
same,potency estimated from few doses,TAOK2,1350 nM
c1ccc(-c2n[nH]cc2-c2ccnc(-c3ccc(OCCn4ccnc4)cc3)c2)nc1 [GW711782X],potency estimated from few doses,ACVR1B; [1],245 nM
same,potency estimated from few doses,GAK,1350 nM
same,potency estimated from few doses,NQO2,71.1 nM
same,potency estimated from few doses,PRKD2; [1],2160 nM
same,potency estimated from few doses,RIPK2,801 nM
same,potency estimated from few doses,TGFBR1,82 nM
same,potency estimated from few doses,TGFBR2,719 nM
same,potency estimated from few doses,TNIK; [1],873 nM
COc1ccc(-c2nn3ncccc3c2-c2ccnc(Nc3ccc(F)c(F)c3)n2)cc1 [GW827396X],potency estimated from few doses,"ACVR1B; compound concentrations: 100 nM and 1000 nM (sheet 'Samples'), CATDS: 0.188759897575135",1020 nM
same,potency estimated from few doses,DDR1,1770 nM
same,potency estimated from few doses,JAK2,73 nM
same,potency estimated from few doses,MAPK14,1010 nM
same,potency estimated from few doses,NLK,1900 nM
